Drawing on the supplement of paper PMC6555819, this text covers PBM binding z-score for 40 sequences.

The test system of the experiment is VDR:RXRa (NR concentration 270 nM, RXRa partner concentration 90 nM). Kind of experiment: PBM binding z-score (relative to random genomic background probes); higher = stronger binding; sequences stand for … in GC…GCGATTGACAGCGTAGAATGAAGG
On the procedure:
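Protein-binding microarray (Agilent 4x180K custom design, double-stranded 60-nt probes: 5' GC cap, 34-nt variable region, 24-nt constant primer region; full probe sequence given). Purified or IVT nuclear receptor:RXRα heterodimers (3:1 NR:RXRα, mostly 270:90 nM) or homodimers were incubated for 1 h in PBS with 2% milk and no ligand, then detected with Alexa488 antibodies. Fluorescence from o1-orientation probes (~5 replicates averaged) was converted to z-scores against 500 random hg19 background probes. Variable regions are seed direct-repeat (DR0–DR5) sites, all their single-nucleotide variants and half-site ablations.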
Turning to CCGAGTAGGTTATGGGGCATTCATGCAACGGTGA, the PBM binding z-score came to 0.118.

In turn, CCTACTGGGCCATTCAGTGGTCATTGATCATATG returned a PBM binding z-score of -0.487.

Sequence AGAATGAGGTTATTAAGATCACGGAATTGCGGTC had a PBM binding z-score of 3.68.

Sequence TCTAGCAGGCCAGCGGGTCACTCAAGAGGTACGG came in with a PBM binding z-score of 0.435.

TCTTGTAGATCAAAGATTAAGAAAGCCGAAGCCT had a PBM binding z-score of 0.389.

The sequence TAGCCTGGGTCATGCGGGCCAGTATAGTGTCGGC registered a PBM binding z-score of 3.07.

As for GCAAGTTGGTCAGTAAAAGGTCACACACCGGTCG, the PBM binding z-score was determined as 4.11.

In the case of AGTCAAGGTTCACTAGGTAACGTAAGATTCAGCT, the PBM binding z-score is 3.27.

CTACCAAGGTGAACAAGGTCGTGGATTACTATTC yielded a PBM binding z-score of 5.77.

On to TCTGCTAGGTCAACGATGGACAGCTAATCTGCTA, for which the PBM binding z-score was 1.21.

In the case of CGTCAAAGTTCAACTATGGTAACGTAAAGCACGC, the PBM binding z-score was 4.35.

For ACTATCAGTTGAGACGAGGGCAACCGATAGGTTG, the PBM binding z-score was found to be 0.625.

ACTTACGGGTCAACGAGGTTGTAGCACGCGTATA came in with a PBM binding z-score of 7.54.

For the sequence GCGCCTGGGGCATCAGCAGGTTACCATAACTTAA, the PBM binding z-score is -0.28.

In turn, TAGGCTAGGTCATTCAGGGGCCAGTATAGAAAGC displayed a PBM binding z-score of 3.24.

For TAGCCTAGGTCATTCAGGGGCCAGTATCGAAAGC, the PBM binding z-score stood at 2.97.

For CCTCGGAGGACAGAAGGCCAGAGCTGTCCGCTTT, the PBM binding z-score was -0.762.

In turn, GCAGACAAGTGAAACGCAGGTAACTCAGGGTGGC yielded a PBM binding z-score of -0.581.

As for CGTCCAAGGTCATAGCAGGTCAGTGAAGACAGAT, the PBM binding z-score turned out to be 5.93.

TGAATGAGGTTAAAGATCAAGGAACGTGGCGTCG showed a PBM binding z-score of 2.09.

The sequence CGATCTAGGTCAAGGACAGTGAATCTCCGCACGC registered a PBM binding z-score of 0.643.

Turning to GTAACGAGGGCAAAGTTGATAGCATCTGTCGACG, the PBM binding z-score worked out at 1.53.

CCTACTGGGCCAAGGACATTGATCAGTCAAAGCA showed a PBM binding z-score of -0.496.

For TCGAATAGGTTACCAATGGGGCATTCAGCTTTCT, the PBM binding z-score amounted to 0.811.

With TTACCAAGGCGAAAGGTCGTTGATGCACGCCTTG, the PBM binding z-score came out at 1.65.

Sequence CCTTACGGGTCAAGGTTATAGTACGGGTGGTACG showed a PBM binding z-score of 3.62.

For CCTATTAGTTGACCATAAGGGCAGCCGAAGCTCG, the PBM binding z-score was 0.304.

In turn, TCATATAGGTAAACCGGTGAAAGTCCGTAAGTTA displayed a PBM binding z-score of 0.87.

In turn, ATACCAAGGTGATTGTGAGGTCGTTGATACTAAC showed a PBM binding z-score of 3.53.

In turn, TCGAGTAGGTTAGTCGGGGGATTCAGCCAACATA displayed a PBM binding z-score of 0.946.

TAGCCTAGGTCATGCGGGCCGGTATAGTGTCGGC had a PBM binding z-score of 2.22.

The sequence CCTGCTAGGTCACTGGTCAGCTAAAGCAGCTCGC yielded a PBM binding z-score of 1.39.

CTTAGCAGGCCAATCTGGGTCACTCAAGGCTTGA had a PBM binding z-score of 0.462.

With AGAACAAGGGCACGCTGAGTTGATAGCAGAGTAG, the PBM binding z-score came out at 1.36.

With CGTCCAATGTCAGAGAGGTCAGTGAATGCCGAGT, the PBM binding z-score was 5.22.

For the sequence TAGCCTAGGTCATATCGGGCCAGTATACGCTATA, the PBM binding z-score amounted to 2.28.

TCTTGTAGATCAGCAGGTTAAAAAAGCTGGCCAA came in with a PBM binding z-score of 0.495.

CAACCAAGGTGAACAAGGTCGTTGATTACTATTC registered a PBM binding z-score of 5.89.

TCGAGTAGGTTAGTCGGGGCATTCATCCAACATA displayed a PBM binding z-score of 2.37.

Turning to TCTATTAGTAGAAGGGCAACCGACGAGTCCGTTT, the PBM binding z-score worked out at 0.796.
